Source: PubChem BioAssay (NCI)
The panel holds about 79,000 compounds, 15% with a hit somewhere; the sample as a whole holds those more often. Active and inactive are the calls of the source. Rule as the data show it: active = growth inhibition above about 70%; inactive = the rest.

Assays:
[1] = NCI Yeast Anticancer Drug Screen. Data for the rad52 strain (AID 147);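 also: 0% = growth of vehicle-treated control cultures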; conditions: S. cerevisiae rad52 mutant growth inhibition, hits give high values
How it was run: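 Growth of repair-deficient yeast cells was compared between compound-treated and vehicle-treated cultures to give percent inhibition.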

[2] = NCI Yeast Anticancer Drug Screen. Data for the wt1 strain (AID 149);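 also: 0% = growth of vehicle-treated wt1 cultures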; conditions: S. cerevisiae wt1 strain (SPY 50644) growth inhibition, hits give high values
How it was run: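 The wt1 strain was treated with compounds, and growth was compared with vehicle-treated cultures to give inhibition.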

[3] = NCI Yeast Anticancer Drug Screen. Data for the rad50EPP+ strain (AID 151);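 also: 0% = growth of vehicle-treated control cultures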; conditions: S. cerevisiae rad50 mutant strain, hits give high values
How it was run: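 Measured: growth inhibition of rad50EPP+ yeast. Reference: vehicle-treated controls. Screen uses strains with defined genetic alterations in DNA damage repair or cell cycle control.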

[4] = NCI Yeast Anticancer Drug Screen. Data for the mgt1 strain (AID 153); conditions: S. cerevisiae mgt1 mutant growth inhibition, hits give high values
How it was run: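 Compounds were applied to mgt1 mutant yeast, and growth was then compared against vehicle-treated control cultures to give percent inhibition.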

[5] = NCI Yeast Anticancer Drug Screen. Data for the rad50 strain (AID 155);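 also: 0% = growth of vehicle-only cultures of the same strain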; conditions: S. cerevisiae rad50 strain growth inhibition, hits give high values
How it was run: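 Cells are treated with compound, grown, and their growth is then scored against vehicle-only cultures of the same repair-deficient yeast strain.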

[6] = NCI Yeast Anticancer Drug Screen. Data for the mec2-1 strain (AID 157); conditions: S. cerevisiae mec2-1 strain, hits give high values
How it was run: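 Compounds were applied to mec2-1 yeast cells. Their growth was then compared with that of vehicle-treated cultures to give growth inhibition.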

[7] = NCI Yeast Anticancer Drug Screen. Data for the sgs1 mgt1 strain (AID 161);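 also: 0% = growth of cultures given vehicle only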; conditions: S. cerevisiae sgs1 mgt1 strain, hits give high values
How it was run: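 Growth of a repair-deficient yeast mutant was monitored after compound treatment and expressed as inhibition relative to vehicle-treated cultures.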

[8] = NCI Yeast Anticancer Drug Screen. Data for the CLN2oe strain (AID 163);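 also: 0% = growth of vehicle-only control cultures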; conditions: S. cerevisiae CLN2oe strain, hits give high values
How it was run: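 Cells of an engineered yeast line with disturbed cell-cycle regulation are treated with compound. Inhibition of growth is then calculated relative to the vehicle-treated reference.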

[9] = NCI Yeast Anticancer Drug Screen. Data for the cln2 rad14 strain (AID 165);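 also: 0% = growth equal to vehicle treated cultures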; conditions: S. cerevisiae cln2 rad14 strain, hits give high values
How it was run: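 Strain: cln2 rad14 yeast, altered in cell cycle control and DNA damage repair. Read-out: growth inhibition vs vehicle.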

[10] = NCI Yeast Anticancer Drug Screen. Data for the bub3 strain (AID 167); conditions: S. cerevisiae bub3 mutant strain, hits give high values
How it was run: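 Part of a panel of yeast mutants defective in DNA damage repair or cell cycle regulation. Each strain is grown with compound, and inhibition is calculated relative to solvent-treated cultures.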

[11] = NCI Yeast Anticancer Drug Screen. Data for the wt2 strain (AID 169);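 also: 0% = growth of vehicle-treated yeast cultures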; conditions: S. cerevisiae wt2 strain growth inhibition, hits give high values
How it was run: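 Growth of compound-treated yeast is measured and expressed as inhibition relative to vehicle-only controls.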

[12] = NCI Yeast Anticancer Drug Screen. Data for the mlh1 strain (AID 171);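 also: 0% = growth of vehicle-treated control cultures of the same strain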; conditions: S. cerevisiae mlh1 strain growth inhibition, hits give high values
How it was run: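 Test agents were incubated with yeast bearing a defined DNA damage repair or cell cycle control alteration; values are growth inhibition normalised to vehicle-treated cultures.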

[13] = NCI Yeast Anticancer Drug Screen. Data for the sgs1 strain (AID 173);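 also: 0% = growth of vehicle-only control cultures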; conditions: S. cerevisiae sgs1 mutant, hits give high values
How it was run: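 Strain with an altered DNA repair or cell cycle pathway exposed to compound. Growth then measured. Value = inhibition versus vehicle control.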

[14] = NCI Yeast Anticancer Drug Screen. Data for the mlh1 rad18 strain (AID 175); conditions: S. cerevisiae mlh1 rad18 strain growth inhibition, hits give high values
How it was run: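 A repair-deficient yeast strain is exposed to test compound, and growth is scored relative to vehicle-treated controls.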

[15] = NCI Yeast Anticancer Drug Screen. Data for the rad18 strain (AID 177); conditions: S. cerevisiae rad18 mutant growth inhibition, hits give high values
How it was run: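 DNA-repair-defective yeast; compound treatment; growth inhibition scored against vehicle.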

[16] = NCI Yeast Anticancer Drug Screen. Data for the rad14 strain (AID 159);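 also: 0% = growth of vehicle-treated control cultures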; conditions: S. cerevisiae rad14 strain growth inhibition, hits give high values
How it was run: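 Readout: yeast growth inhibition, referenced to vehicle-only cultures. Strain bears a defined alteration in DNA damage repair.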

[17] = at 5.0 µM (retest, dose inferred, filed as 0.5)
[18] = at 50.0 µM (retest, dose inferred, filed as 5.0)

Measured: growth inhibition

CCOc1ccc(N)c(S)c1
active: [1]; at 33.0 µM 79% | [1]; at 100.0 µM 97% | [2]; at 100.0 µM 97% | [3]; at 33.0 µM 97% | [3]; at 100.0 µM 96% | [4]; at 33.0 µM 71% | [4]; at 100.0 µM 98% | [5]; at 33.0 µM 88% | [5]; [18] 98% | [5]; at 50.0 µM 93.6% | [5]; at 100.0 µM 97% | [6]; [18] 96% | [6]; at 50.0 µM 91.3% | [6]; at 100.0 µM 98% | [7]; [18] 97% | [7]; at 50.0 µM 98.2% | [8]; at 100.0 µM 91% | [9]; [18] 98% | [9]; at 50.0 µM 97% | [10]; at 33.0 µM 97% | [10]; at 50.0 µM 98% | [10]; at 100.0 µM 96% | [11]; at 33.0 µM 86% | [11]; at 100.0 µM 97% | [12]; at 33.0 µM 82% | [12]; at 100.0 µM 98% | [13]; at 33.0 µM 97% | [13]; at 100.0 µM 96% | [14]; [18] 98% | [14]; at 50.0 µM 92% | [15]; at 33.0 µM 85% | [15]; at 100.0 µM 95%
inactive: [1]; at 1.2 µM 1% | [1]; at 3.7 µM 3% | [1]; at 11.0 µM 10% | [2]; at 1.2 µM 0% | [2]; at 3.7 µM 4% | [2]; at 11.0 µM 7% | [2]; at 33.0 µM 38% | [3]; at 1.2 µM 0% | [3]; at 3.7 µM -4% | [3]; at 11.0 µM 10% | [4]; at 1.2 µM 0% | [4]; at 3.7 µM -1% | [4]; at 11.0 µM 6% | [5]; at 1.2 µM 1% | [5]; at 3.7 µM -45% | [5]; [17] 0% | [5]; at 11.0 µM 34% | [6]; at 1.2 µM 0% | [6]; at 3.7 µM 4% | [6]; [17] -1% | [6]; at 11.0 µM 17% | [6]; at 33.0 µM 68% | [7]; [17] 9% | [8]; at 1.2 µM 0% | [8]; at 3.7 µM -6% | [8]; at 11.0 µM -4% | [8]; at 33.0 µM 4% | [9]; [17] 9% | [10]; at 1.2 µM 0% | [10]; at 3.7 µM 4% | [10]; [17] 1% | [10]; at 11.0 µM 23% | [10]; [18] 27% | [11]; at 1.2 µM -1% | [11]; at 3.7 µM 8% | [11]; at 11.0 µM 3% | [12]; at 1.2 µM 0% | [12]; at 3.7 µM 3% | [12]; at 11.0 µM 10% | [13]; at 1.2 µM -3% | [13]; at 3.7 µM 0% | [13]; at 11.0 µM 18% | [14]; [17] 2% | [15]; at 1.2 µM 1% | [15]; at 3.7 µM 0% | [15]; at 11.0 µM 9%

CNCC(C)CNC
active: [5]; at 50.0 µM 73.8% | [14]; [18] 84% | [14]; at 50.0 µM 71.8%
inactive: [1]; at 1.2 µM -40% | [1]; at 3.7 µM -51% | [1]; at 11.0 µM -46% | [1]; at 33.0 µM -50% | [1]; at 100.0 µM -52% | [2]; at 1.2 µM -25% | [2]; at 3.7 µM -14% | [2]; at 11.0 µM -5% | [2]; at 33.0 µM -8% | [2]; at 100.0 µM -21% | [3]; at 1.2 µM -14% | [3]; at 3.7 µM -29% | [3]; at 11.0 µM -23% | [3]; at 33.0 µM -2% | [3]; at 100.0 µM -19% | [4]; at 1.2 µM 9% | [4]; at 3.7 µM 17% | [4]; at 11.0 µM 25% | [4]; at 33.0 µM 4% | [4]; at 100.0 µM 5% | [5]; at 1.2 µM 4% | [5]; at 3.7 µM -14% | [5]; [17] -6% | [5]; at 11.0 µM -28% | [5]; at 33.0 µM -27% | [5]; [18] 22% | [5]; at 100.0 µM -23% | [6]; at 1.2 µM -12% | [6]; at 3.7 µM -15% | [6]; [17] 10% | [6]; at 11.0 µM -19% | [6]; at 33.0 µM -27% | [6]; [18] 39% | [6]; at 50.0 µM 42.5% | [6]; at 100.0 µM -26% | [16]; at 1.2 µM -18% | [16]; at 3.7 µM -15% | [16]; at 11.0 µM -13% | [16]; at 33.0 µM -12% | [16]; at 100.0 µM -18% | [8]; at 1.2 µM 15% | [8]; at 3.7 µM 6% | [8]; at 11.0 µM -1% | [8]; at 33.0 µM -7% | [8]; at 100.0 µM -12% | [9]; [17] 20% | [9]; [18] 63% | [9]; at 50.0 µM 66.2% | [10]; at 1.2 µM -11% | [10]; at 3.7 µM 1% | [10]; [17] -9% | [10]; at 11.0 µM -8% | [10]; at 33.0 µM -33% | [10]; [18] 69% | [10]; at 50.0 µM -2.65% | [10]; at 100.0 µM -50% | [11]; at 1.2 µM -30% | [11]; at 3.7 µM -30% | [11]; at 11.0 µM -28% | [11]; at 33.0 µM -37% | [11]; at 100.0 µM -41% | [12]; at 1.2 µM 12% | [12]; at 3.7 µM 8% | [12]; at 11.0 µM 5% | [12]; at 33.0 µM 6% | [12]; at 100.0 µM -30% | [13]; at 1.2 µM -28% | [13]; at 3.7 µM -6% | [13]; at 11.0 µM -22% | [13]; at 33.0 µM -23% | [13]; at 100.0 µM -22% | [14]; [17] -6% | [15]; at 1.2 µM -16% | [15]; at 3.7 µM -25% | [15]; at 11.0 µM -21% | [15]; at 33.0 µM -21% | [15]; at 100.0 µM -31%
